Experimental data from PubChem BioAssay (NCATS).
Results filed as inconclusive are left out. Activity calls are given as the source filed them. Calls follow the shape of the dose curve; as a rule, active = well fitted cell-killing curve with a large enough effect; inconclusive = small, poorly fitted or top-dose-only effect, or effect the other way; inactive = flat fitted curve, though single readings scatter.

Experiments:
Test in all cases: Primary qHTS to identify gynecologic anti-cancer compounds using libraries of approved drugs and bioactive compounds (AID 1345084); also: nearly all actives have a fitted effect of over 55% in size
Settings in all cases: Gynecologic cancer cell panel viability, ATPlite luminescence, 48 h; series mostly up to 57.5 µM
[1] = system: OV90
How it was run: (§1)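 Cells, 1,000 per well, plated 16 h, then exposed 48 h at 37 C to compounds. Viability by ATPlite luminescence after 15 min at room temperature.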

[2] = system: PA-1
How it was run: as §1

[3] = system: SKOV3
How it was run: as §1

[4] = system: Tov-21-G
How it was run: as §1

[5] = system: Tov112D
How it was run: as §1
% is scaled to controls: 0 for no effect and ±100 for the full control effect.

C=C[C@H]1[C@H](O[C@@H]2O[C@H](CO)[C@@H](O)[C@H](OC(=O)/C=C/c3ccc(O)c(OC)c3)[C@H]2O)OC=C2C(=O)OCC[C@]21O
inactive: Potency [1] | Potency [2] | Potency [3] | Potency [4] | Potency [5]

CC1=CC(=O)CC(C)(C)C1CO[C@@H]1O[C@H](CO)[C@@H](O)[C@H](O)[C@H]1O (stereo not given in full)
inactive: Potency [1] | Potency [2] | Potency [3] | Potency [4] | Potency [5]

CC(C)CC(=O)OC[C@@]1(O)C[C@@]23CC[C@H]4[C@@](C)(CCC[C@@]4(C)C(=O)O)[C@@H]2CC[C@@H]1C3
inactive: Potency [1] | Potency [2] | Potency [3] | Potency [4] | Potency [5]

CCOc1ccc(-c2nn3ncccc3c2-c2ccc(S(C)(=O)=O)cc2)cc1
inactive: Potency [1] | Potency [2] | Potency [3] | Potency [4] | Potency [5]

CC(=O)O[C@@]1(C)[C@@H]2CC(=C(C)C)C(=O)C[C@@]2(C)CC[C@H]1OC(=O)C1(C)OC1C (stereo not given in full)
inactive: Potency [1] | Potency [2] | Potency [3] | Potency [4] | Potency [5]

CN(C)c1ccc(C2O[C@@H](c3ccccc3)C[C@H](c3ccccc3)O2)cc1 (stereo not given in full)
inactive: Potency [1] | Potency [2] | Potency [3] | Potency [4] | Potency [5]

C/C=C(/C)C(=O)O[C@@H]1C[C@@H](OC(=O)/C(C)=C\C)[C@@]2(C)C3C(=O)C=C(C)C2C3C1(C)C
inactive: Potency [1] | Potency [2] | Potency [3] | Potency [4] | Potency [5]

O=C(/C=C/c1ccc(O)c(O)c1)O[C@H]1[C@@H]2C=CO[C@@H](O[C@@H]3O[C@H](CO)[C@@H](O)[C@H](O)[C@H]3O)[C@@H]2[C@@]2(CO)O[C@@H]12
inactive: Potency [1] | Potency [2] | Potency [3] | Potency [4] | Potency [5]

Cc1cc(-n2c(=O)[nH]c(=O)n(C)c2=O)ccc1Oc1ccc(SC(F)(F)F)cc1
inactive: Potency [1] | Potency [2] | Potency [3] | Potency [4] | Potency [5]

CO[C@@H]1[C@]2(O)C(=O)N3/C=C\C(C)(C)c4[nH]c5ccccc5c4/C=C\3C(=O)N2[C@]23[C@H](CO)C(C)(C)N2c2ccccc2[C@]13O
inactive: Potency [1] | Potency [2] | Potency [3] | Potency [4] | Potency [5]

N#CN1CCC[C@@H](n2nc(-c3ccc(Oc4ccc(F)cc4F)cc3)c(C(N)=O)c2N)C1
inactive: Potency [1] | Potency [2] | Potency [3] | Potency [4] | Potency [5]

CC(=O)O[C@H]1[C@H](O[C@H]2CC[C@]34C[C@]35CC[C@]3(C)[C@@H]([C@@]6(C)CC[C@@H](C(C)(C)O)O6)[C@@H](O)C[C@@]3(C)[C@@H]5C[C@H](O[C@@H]3O[C@H](CO)[C@@H](O)[C@H](O)[C@H]3O)[C@H]4C2(C)C)OC[C@@H](OC(C)=O)[C@@H]1O
inactive: Potency [1] | Potency [2] | Potency [3] | Potency [4] | Potency [5]

CC12CC34CC(O)C5C(CO)(CO)CC(=O)CC5(C)C3CC1C2C4 (stereo not given)
inactive: Potency [1] | Potency [2] | Potency [3] | Potency [4] | Potency [5]

CCC(C)(C)C1CCc2c(sc(NC(=O)c3ccc(Br)cc3)c2C#N)C1 (stereo not given)
inactive: Potency [1] | Potency [2] | Potency [3] | Potency [4] | Potency [5]

COc1cc([C@@H](O[C@@H]2O[C@H](CO)[C@@H](O)[C@H](O)[C@H]2O)[C@@H]2CO[C@H](c3ccc(O)c(OC)c3)[C@H]2CO)ccc1O
inactive: Potency [1] | Potency [2] | Potency [3] | Potency [4] | Potency [5]

C/C=C/C1OC2=C(C(=O)OC2(C)O)C(O)C1O (stereo not given)
inactive: Potency [1] | Potency [2] | Potency [3] | Potency [4] | Potency [5]

Cn1cc(CCn2cnc(-c3cnn(C)c3)c2-c2ccc(C#N)cc2)cn1
inactive: Potency [1] | Potency [2] | Potency [3] | Potency [4] | Potency [5]

COC(=O)C1=C[C@@H](O)[C@@H](O)[C@H](O[C@@H]2O[C@H](CO)[C@@H](O)[C@H](O)[C@H]2OC(=O)/C=C/c2ccccc2)C1
inactive: Potency [1] | Potency [2] | Potency [3] | Potency [4] | Potency [5]

CCCO[C@@H]1O[C@H](CO)[C@@H](O)[C@H](O)[C@H]1O[C@@H]1OC[C@@H](O)[C@H](O)[C@H]1O
inactive: Potency [1] | Potency [2] | Potency [3] | Potency [4] | Potency [5]

CC(C)(O)C1CC=C(C(=O)OC[C@H]2O[C@@H](OC(=O)C3=CCC(C(C)(C)O)CC3)[C@H](O)[C@@H](O)[C@@H]2O)CC1 (stereo not given in full)
inactive: Potency [1] | Potency [2] | Potency [3] | Potency [4] | Potency [5]

CCC[C@H](N[C@@H](C)C(=O)N1[C@H](C(=O)O)C[C@@H]2CCCC[C@@H]21)C(=O)O
inactive: Potency [1] | Potency [2] | Potency [3] | Potency [4] | Potency [5]

O=C(O[C@H]1[C@H](Oc2ccc(O)cc2CO)O[C@H](CO)[C@@H](O)[C@@H]1O)c1ccccc1
inactive: Potency [1] | Potency [2] | Potency [3] | Potency [4] | Potency [5]

C=C[C@]1(C)C[C@@H](OC(=O)CSC2C[C@H]3CC[C@@H](C2)N3C)[C@]2(C)[C@H](C)CC[C@]3(CCC(=O)[C@H]32)[C@@H](C)[C@@H]1O (stereo not given in full)
inactive: Potency [1] | Potency [2] | Potency [3] | Potency [4] | Potency [5]

CSC(=O)OCC1=C[C@@H]2OC(=O)C3=CO[C@@H](O[C@@H]4O[C@H](CO)[C@@H](O)[C@H](O)[C@H]4O)[C@H]1[C@@H]32
inactive: Potency [1] | Potency [2] | Potency [3] | Potency [4] | Potency [5]

C/C=C(\C)C(=O)O[C@H]1C=CC(=O)O[C@H]1/C=C/[C@H](O)[C@@H](C)O
inactive: Potency [1] | Potency [2] | Potency [3] | Potency [4] | Potency [5]

COC(=O)C1=COC(O[C@@H]2O[C@H](COC(=O)/C=C/c3ccc(O)cc3)[C@@H](O)[C@H](O)[C@H]2O)C2C(CO)=CCC12 (stereo not given in full)
inactive: Potency [1] | Potency [2] | Potency [3] | Potency [4] | Potency [5]

C[C@@H]1CC[C@]2(C(=O)O)CC[C@]3(C)C(=CCC4[C@@]5(C)C[C@@H](O)[C@H](O)[C@@](C)(CO)C5CC[C@]43C)C2[C@H]1C (stereo not given in full)
inactive: Potency [1] | Potency [2] | Potency [3] | Potency [4] | Potency [5]

CC1(C)CC=C(c2cnc3ccccc3c2)c2cc(C(=O)Nc3ccc(C(=O)O)cc3)ccc21
inactive: Potency [1] | Potency [2] | Potency [3] | Potency [4] | Potency [5]

O=C(OC1C=C(CO)C2C(OC3OC(CO)C(O)C(O)C3O)OC=CC12O)c1ccc(O)cc1 (stereo not given)
inactive: Potency [1] | Potency [2] | Potency [3] | Potency [4] | Potency [5]

O=C(O)CCc1cccc(O)c1O[C@@H]1O[C@H](CO)[C@@H](O)[C@H](O)[C@H]1O
inactive: Potency [1] | Potency [2] | Potency [3] | Potency [4] | Potency [5]

CC1CC(O)/C=C/C(O)/C=C\C(=O)O1 (stereo not given)
inactive: Potency [1] | Potency [2] | Potency [3] | Potency [4] | Potency [5]

C/C(=C/CO)CC[C@H]1[C@]2(C)C[C@H](O)CC(C)(C)[C@H]2CC[C@]1(C)O
inactive: Potency [1] | Potency [2] | Potency [3] | Potency [4] | Potency [5]

C=CCc1cc(OC)c(OC(C)C(O)c2ccc(O)c(OC)c2)c(OC)c1 (stereo not given)
inactive: Potency [1] | Potency [2] | Potency [3] | Potency [4] | Potency [5]

CC(C)(CC(=O)N1CCCC1)NCC(=O)N1C[C@@H](F)C[C@H]1C#N
inactive: Potency [1] | Potency [2] | Potency [3] | Potency [4] | Potency [5]

Cc1c(NC(=O)N2CCOCC2)ccc2c1c1ccccc1n2C(C)C
inactive: Potency [1] | Potency [2] | Potency [3] | Potency [4] | Potency [5]

CCC1OC(=O)C(C)CC(C)C(=O)/C(C)=C/C(C)C(=O)/C=C/C1(C)O (stereo not given)
inactive: Potency [1] | Potency [2] | Potency [3] | Potency [4] | Potency [5]

CC1=C2CC(=O)C(C)CC/C=C(\C)CC2OC1=O (stereo not given)
inactive: Potency [1] | Potency [2] | Potency [3] | Potency [4] | Potency [5]

CC(=C\C(C)O)/C=C(\C)C(=O)CC1CC(CC(N)=O)CC(=O)O1 (stereo not given)
inactive: Potency [1] | Potency [2] | Potency [3] | Potency [4] | Potency [5]

CC(=O)OCC1OC(O[C@H]2CC[C@@]3(C)C(CC[C@]4(C)C3CC=C3[C@@H]5CC(C)(C)CC[C@]5(C(=O)O)CC[C@]34C)[C@]2(C)CO)C(O)C(O)C1OC1OC(C)C(O)C(OC2OCC(O)C(O)C2O)C1O (stereo not given in full)
inactive: activity change, negative = cytotoxicity [1] -3.49% [at 11.6 µM] | activity change, negative = cytotoxicity [2] -3.48% [at 11.6 µM] | activity change, negative = cytotoxicity [3] 19.9% [at 11.6 µM] | activity change, negative = cytotoxicity [4] 6.07% [at 11.6 µM] | activity change, negative = cytotoxicity [5] 0% [at 11.6 µM]

CC1=C2C(=O)C=C(CO[C@@H]3O[C@H](CO)[C@@H](O)[C@H](O)[C@H]3O)[C@@H]2[C@H]2OC(=O)[C@H](C)[C@@H]2[C@@H](O)C1
inactive: Potency [1] | Potency [2] | Potency [3] | Potency [4] | Potency [5]

C/C(=C\C(=O)C[C@@]12C(=O)O[C@]3(C)CC[C@H]1C[C@H]23)C(N)=O
inactive: Potency [1] | Potency [2] | Potency [3] | Potency [4] | Potency [5]

CC[C@@H]1C(=O)O[C@]23C=C[C@@H]4C(C(=O)OC)=CO[C@H](O[C@@H]12)[C@@H]43
inactive: Potency [1] | Potency [2] | Potency [3] | Potency [4] | Potency [5]

C=C1C[C@]23C[C@H]1CC[C@H]2[C@]1(C)CC[C@H](O)[C@@](C)(C(=O)O)[C@H]1[C@@H]3C(=O)O
inactive: Potency [1] | Potency [2] | Potency [3] | Potency [4] | Potency [5]
